# Source: PubChem (several laboratories)
# An excerpt weighted towards active compounds, which were near 4% of everything screened.
# Mtb bLac sens = beta-lactam sensitization of Mtb H37Rv, H37Rv; M. tuberculosis H37Rv growth with meropenem, percent inhibition; inhibition, % at 25 µM; 0.27% of 330,000 active; call rule not given here;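 further: growth measured after seven days incubation then overnight dye step; 0% = bacteria only wells and 100% = bacteria with antibiotic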
# GDH-TPI counter-1 = GDH-TPI coupling enzyme inhibitors, primary screen, artefact control for M. tuberculosis FBA inhibitor project, biochemical, absorbance, full deck; GDH-TPI coupled enzyme counterscreen, NADH absorbance; 1.2% of 360,000 active; inhibition, % at 4.8 µM; in the data active means inhibition above about 30%;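 further: 0% = DMSO wells and 100% = wells lacking the enzyme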
# UGM FP inh = M. tuberculosis UGM enzyme inhibitors, primary screen, biochemical, fluorescence polarization, single point; purified UGM, fluorescence polarization probe displacement; inhibition, % at 10 µM; 0.06% of 320,000 active; AID 504406, 2011; in the data active means inhibition above about 10%, passing the limit was not always enough; inconclusive means no clear call, values can overlap the other calls
# RecA splice inh = Mtb RecA intein splicing inhibitors, primary screen, biochemical, fluorescence, HTS; cell-free RecA intein splicing; inhibition, % (test concentration not listed); 0.75% of 290,000 active; Protein RecA (Mycobacterium tuberculosis (strain ATCC 25618 / H37Rv)), P9WHJ3; in the data active means inhibition above about 30%; inconclusive means no clear call, values can overlap the other calls;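 further: 0% = vehicle wells and 100% = reference inhibitor control wells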
# Target sequence (P9WHJ3 whole entry, looked up, canonical isoform): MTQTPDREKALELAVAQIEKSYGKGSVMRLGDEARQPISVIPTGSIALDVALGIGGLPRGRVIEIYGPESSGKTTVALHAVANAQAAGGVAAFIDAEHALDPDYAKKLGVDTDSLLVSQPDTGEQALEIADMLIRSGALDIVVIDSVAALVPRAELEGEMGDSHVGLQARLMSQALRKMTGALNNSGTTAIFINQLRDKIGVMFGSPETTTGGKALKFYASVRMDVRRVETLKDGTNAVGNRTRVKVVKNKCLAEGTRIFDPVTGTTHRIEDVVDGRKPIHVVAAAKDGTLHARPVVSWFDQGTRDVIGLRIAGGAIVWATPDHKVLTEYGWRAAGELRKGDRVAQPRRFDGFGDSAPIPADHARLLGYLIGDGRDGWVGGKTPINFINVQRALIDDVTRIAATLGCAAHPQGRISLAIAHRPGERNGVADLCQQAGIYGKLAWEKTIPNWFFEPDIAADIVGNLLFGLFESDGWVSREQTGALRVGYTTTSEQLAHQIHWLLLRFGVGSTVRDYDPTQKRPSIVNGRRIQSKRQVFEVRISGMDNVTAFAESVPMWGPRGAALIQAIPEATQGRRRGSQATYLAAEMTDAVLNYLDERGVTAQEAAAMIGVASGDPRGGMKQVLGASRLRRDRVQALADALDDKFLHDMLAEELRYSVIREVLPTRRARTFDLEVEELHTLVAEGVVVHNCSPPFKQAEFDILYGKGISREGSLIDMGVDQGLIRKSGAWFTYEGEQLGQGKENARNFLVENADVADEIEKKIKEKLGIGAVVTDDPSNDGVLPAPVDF
# FBA Mtb inh = Mtb FBA enzyme inhibitors, primary screen, biochemical, fluorescence, strain H37Rv | inhibition, % at 1 µM | purified M. tuberculosis FBA, fluorescence read-out | Fructose-bisphosphate aldolase (Mycobacterium tuberculosis (strain ATCC 25618 / H37Rv)), … | 2.3% of 360,000 active;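 further: 0% = vehicle and 100% = reference inhibitor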
# Rv3671c inh = Rv3671c serine protease inhibitors, primary screen, biochemical, fluorescence polarization, M. tuberculosis H37Rv; inhibition, % at 5.96 µM; AID 2606, 2010; 0.048% of 320,000 active; in the data active means inhibition above about 38%;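 further: extracellular domain of Rv3671c used as enzyme; 0% = enzyme with DMSO and 100% = no enzyme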
# Mtb FBA confirm = M. tuberculosis aldolase blockers, biochemical, fluorescence, strain H37Rv, confirmation | inhibition, % at 1 µM | purified M. tuberculosis FBA, fluorescence read-out | shares compounds with FBA Mtb inh | 78% of 5,600 active | AID 651616, 2012;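 further: 0% = vehicle wells and 100% = reference inhibitor wells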
# GDH-TPI counter-2 = GDH-TPI coupling enzyme inhibitors, artefact control for M. tuberculosis FBA inhibitor project, biochemical, fluorescence, high throughput. AID 652141, 2013. shares compounds with FBA Mtb inh. inhibition, % at 1 µM. GDH-TPI coupled enzyme counterscreen. 81% of 5,600 active; in the data active means inhibition above about 10%
# GDH-TPI dose = GDH-TPI coupling enzyme inhibitors, dose response, artefact control for M. tuberculosis FBA inhibitor project, biochemical, fluorescence, IC50. shares compounds with FBA Mtb inh. GDH-TPI coupled enzyme assay, artifact counterscreen. IC50, µM. 79% of 170 active; call rule not given here
# The depositor's hits bear a star; i = inactive; ? = inconclusive; / = no result given; + = active, no number. Unless noted, no stated cut-off is given here; in the data, active means inhibition above about 27%; inactive means the rest.
SMILES,Mtb bLac sens,GDH-TPI counter-1,UGM FP inh,RecA splice inh,FBA Mtb inh,Rv3671c inh,Mtb FBA confirm,GDH-TPI counter-2,others
C=CCn1c(O)c(N=NC(=O)OC(C)(C)C)c2ccccc21,-1.3,4.4,-2.6,-3.1,0.0,-6.9,/,/,
CC(=O)Nc1cccc(-c2ccnc3c2CC(C(=O)NCc2ccc(N(C)C)cc2)O3)c1 (stereo not given),/,2.6,/,/,1.0,/,/,/,
C(=C\c1nc2ccccc2[nH]1)/c1ccccc1,-11.2,36.5*,0.6,2.3,32.1*,-6.3,+,+,
COc1ccc(S(=O)(=O)NC(=O)C2(C)CCN2C(=O)Cc2ccc(C(C)(C)C)cc2)cc1 (stereo not given),/,-5.4,/,/,0.3,/,/,/,
CCc1cc(=O)oc2cc(C)cc(OCC(=O)N3CCC(C(=O)O)(c4ccccc4)CC3)c12,-4.3,13.7,-0.1,/,87.7*,-3.5,6.6,-7.0,
Cc1cc(OC(C)C(=O)NCCCN2CCOCC2)c2c(C)cc(=O)oc2c1 (stereo not given),1.6,-5.0,2.4,0.3,56.4*,-3.4,11.6,-1.7,GDH-TPI dose=2.73*
CCS(=O)(=O)N1CCc2nc(-c3ccccc3)sc2C1,0.2,-13.0,0.2,1.9,8.0,-12.4,/,/,
O=c1oc(CCO)cc2ccc(C#Cc3ccsc3)cc12,24.6,8.4,1.6,/,45.4*,-0.7,82.2*,52.1*,
CCCCn1c(-c2csc3ccccc23)n[nH]c1=S,-0.2,-2.0,2.6,0.5,0.7,1.3,/,/,
CCOC(=O)c1sc2nc(C)nc(NCCc3ccc(S(N)(=O)=O)cc3)c2c1C,-3.6,4.2,0.2,/,35.5*,-1.7,95.6*,77.9*,
Nc1nc(-c2ccc3c(c2)OCCO3)cs1,94.7,-2.1,1.1,-2.0,-0.7,8.8,/,/,
CC(=O)NCCn1c(SCC(=O)OCc2ccccc2)nc2ccccc2c1=O,7.0,-5.2,-0.1,2.0,1.3,-1.9,/,/,
CCOC(=O)COc1ccc(-c2nnc(-c3ccccc3)o2)cc1,99.8,7.0,2.9,-0.2,58.9*,-1.6,41.5*,34.7*,
Cc1cc(OCC(=O)NCCc2ccc(S(N)(=O)=O)cc2)c2c(C)c(C)c(=O)oc2c1,1.6,6.7,0.0,0.5,64.8*,-2.6,11.5,-0.6,GDH-TPI dose=1.96*
NC(=O)COC(=O)C1c2ccccc2Oc2ccccc21,8.1,1.7,2.9,2.1,3.9,-1.5,/,/,
Cc1ccc(NC(=O)[C@@H]2O[C@H](CO)[C@H](O)[C@H](O)[C@H]2O)cc1C(F)(F)F,/,8.0,/,/,1.2,/,/,/,
OCC[C@H]1C[C@H](O)[C@@H](O)[C@@]2(CCc3ccccc3O2)O1,-0.4,7.6,-1.0,/,-4.2,-5.0,/,/,
CCN(CC)C1CCN(C(=O)c2cc(COc3ccc(-n4cncn4)cc3)on2)C1 (stereo not given),-3.0,15.1,-1.8,-1.4,7.1,4.5,/,/,
COc1ccc2c(C)c(CC(=O)N3C[C@H]4C[C@@H](C3)c3cccc(=O)n3C4)c(=O)oc2c1OC,-3.5,20.6,-0.1,0.2,29.9*,-4.4,-1.2,0.0,
COc1ccccc1Oc1c(C)oc2c(CN3CCN(C)CC3)c(O)ccc2c1=O,-14.1,/,-3.9,-1.7,/,6.0,/,/,
COC(=O)Cc1cc(=O)n2c(nc3ccccc32)[nH]1,-4.5,13.7,1.0,0.2,65.0*,1.6,34.7*,17.7*,
Cc1cc(C)c2nc3nc(C)c(C)cc3c(N)c2c1,/,-4.8,/,i,29.3*,/,76.3*,47.8*,
O=C(Nc1ccc(C(=O)N2CCCCC2)cc1)c1ccccc1Br,-14.6,-2.1,3.8,-0.4,1.9,-3.3,/,/,
